A short description of test [1]: Wnt pathway potentiators raising nuclear beta-catenin – imaging, WNT3A-conditioned medium, mouse C2C12, NPC library, primary screen (AID 1117326; in the data active = nuclear beta-catenin stimulation mostly above about 4.2%, no sharp cut-off; inactive = mostly below about 10%; note: reference of the scale not given here). The conditions noted are these: stronger effect = higher value.
Test [2] is described as follows: stimulators of insulin release from INS-1E, primary screen, cell-based, 5 mM glucose, NPC library (AID 1117329;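 active = compound raises insulin release from rat beta cells at 5 mM glucose, no numeric limit stated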; note: reference of the scale not given here). As to conditions: rat INS-1E insulin secretion, at 10 µM, stronger effect = higher value.
Test [3] in a line: growth inhibition of GSK3B-pretreated HCT116 cells – cell-based, CellTiter-Glo, 0.2 to 20 µM (AID 1117336). The conditions noted are these: HCT116 viability after GSK3B inhibitor, at 20 µM, stronger effect = higher value. (In ATP-based viability assays light output follows the ATP content of the culture.)
Test [4] can be described thus: inhibition of endothelial tube formation, primary screen, imaging, VEGF stimulated, CD31 staining, tube area, NPC library (AID 1117340;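 active = compound that reduces growth-factor-driven endothelial tube area in a mixed cell culture, no cutoff stated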). As to conditions: VEGF-stimulated ADSC/ECFC co-culture, at 10 µM, stronger effect = higher value.
Test [5] can be described thus: GLP1 release stimulators, primary, NCI-H716, NPC library (AID 1117341;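 active = compound raises GLP1 secretion from the human gut endocrine cells, with no numeric limit stated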; note: reference of the scale not given here). The conditions noted are these: NCI-H716 cells, at 10 µM, stronger effect = higher value.
Test [6] can be described thus: HCT116 colon cancer cell growth inhibition, primary screen, CellTiter-Glo luminescence, NPC library (AID 1117342;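 active = compounds that lower survival of HCT116 colon cancer cells in the luminescence readout, no numeric limit stated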). As to conditions: at 20 µM (top of the series).
Test [7] is described as follows: reduced SW480 viability measured with CellTiter-Glo, NPC library, primary (AID 1117343;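 active = compounds that lower viability of the colon cancer cells in the luminescence readout, with no numeric limit stated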). As to conditions: CellTiter-Glo luminescence; at 20 µM (top of the series).
Test [8] in a line: NPC library primary testing for decreased DLD-1 cell viability via CellTiter-Glo (AID 1117346;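 active = compounds that lower survival of DLD-1 colon cancer cells in the luminescence readout, no cutoff given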). As to conditions: DLD-1 viability, CellTiter-Glo luminescence; at 20 µM (top of the series).

Activity calls are given as the source filed them.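 Rule for the calls, unless noted: active = compounds lowering colon cancer cell viability after pretreatment blocking the GSK3B kinase; inactive = the rest.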

On to `CC[N+](CC)(CC)CCOC(=O)C(C1CCCC1)C1CCCC1`, for which the nuclear beta-catenin stimulation is 1.2% (inactive) in test [1] (at 10 µM) and 2% in test [1] (stimulation, at 2 µM). For the same compound, the insulin secretion stimulation in test [2] is 0.5% (inactive). Besides, the viability decrease in test [3] is 28.7% (inactive). In addition, the tube area decrease in test [4] was 8.3% (inactive). Moreover, the GLP1 secretion stimulation in test [5] was 1.6% (inactive). For the same compound, in test [6], the inhibition of viability was 21.8% (inactive). Further, the viability decrease (inhibition) is -14.4% (inactive) in test [7] and 4.1% (inactive) in test [8].

Take `CCCCCCCCCC(=O)O`: the nuclear beta-catenin stimulation in test [1] (at 10 µM) was -1.9% (inactive); in test [1] (stimulation, at 2 µM), 0.7%. Further, the insulin secretion stimulation in test [2] is 3.3% (inactive). Besides, the viability decrease in test [3] was -11.4% (inactive). Further, the tube area decrease in test [4] is -24.1% (inactive). Besides, the GLP1 secretion stimulation in test [5] was 1.6% (inactive). The inhibition of viability in test [6] was 7.9% (inactive). Besides, the viability decrease (inhibition) is 49.5% (inactive) in test [7] and 4.9% (inactive) in test [8].

For `O=C(NCN1CCOCC1)c1cnccn1`, the nuclear beta-catenin stimulation in test [1] (at 10 µM) was 1.4% (inactive); in test [1] (stimulation, at 2 µM) it was 0.7%. Further, the insulin secretion stimulation in test [2] was 0.2% (inactive). Also, the viability decrease in test [3] was 15.3% (inactive). Also, in test [4], the tube area decrease was 7.8% (inactive). Moreover, the GLP1 secretion stimulation in test [5] was -2.9% (inactive). The inhibition of viability in test [6] was 29.4% (inactive). Also, the viability decrease (inhibition) in test [7] is 40.1% (inactive); in test [8], 8.3% (inactive).

Turning to `O=C(CCC1CCN(Cc2ccccc2)CC1)c1ccc2c(c1)NCCCC2`, the nuclear beta-catenin stimulation is 3.2% (inactive) in test [1] (at 10 µM) and 3.5% in test [1] (stimulation, at 2 µM). Further, the insulin secretion stimulation in test [2] is 4.2% (inactive). For the same compound, the viability decrease in test [3] was 53.5% (active). The tube area decrease in test [4] was 12.9% (inactive). Also, the GLP1 secretion stimulation in test [5] is 4.3% (inactive). For the same compound, the inhibition of viability in test [6] is 81.9% (active). Also, the viability decrease (inhibition) in test [7] was 93.9% (active); in test [8], 62.1% (active).

Regarding `CC(CC(C#N)(c1ccccc1)C(C)C)N(C)C` (configuration not stated), the nuclear beta-catenin stimulation in test [1] (at 10 µM) was 2.7% (inactive); in test [1] (stimulation, at 2 µM), 0.9%. Moreover, the insulin secretion stimulation in test [2] was 3.4% (inactive). In test [3], the viability decrease was -53.4% (inactive). In test [4], the tube area decrease is 1.3% (inactive). Further, in test [5], the GLP1 secretion stimulation was 0.5% (inactive). For the same compound, the inhibition of viability in test [6] was -4.77% (inactive). The viability decrease (inhibition) was 14.5% (inactive) in test [7] and -20% (inactive) in test [8].

As to `CC/C=C(\C(=O)N[C@@H]1C(=O)N2C(C(=O)OCOC(=O)C(C)(C)C)=C(COC(N)=O)CS[C@H]12)c1csc(N)n1`, the nuclear beta-catenin stimulation is -1% (inactive) in test [1] (at 10 µM) and -0.1% in test [1] (stimulation, at 2 µM). Further, the insulin secretion stimulation in test [2] is 1.85% (inactive). Also, in test [3], the viability decrease was -5.5% (inactive). Further, the tube area decrease in test [4] was -9.6% (inactive). The GLP1 secretion stimulation in test [5] is -0.1% (inactive). For the same compound, the inhibition of viability in test [6] was -6.4% (inactive). Also, the viability decrease (inhibition) in test [7] is -3.4% (inactive); in test [8], -17.7% (inactive).

In the case of `COCCc1ccc(OCC2CO2)cc1` (configuration not stated), the nuclear beta-catenin stimulation was 0.9% (inactive) in test [1] (at 10 µM) and 0.3% in test [1] (stimulation, at 2 µM). In test [2], the insulin secretion stimulation is 0.8% (inactive). Also, the viability decrease in test [3] was -8% (inactive). The tube area decrease in test [4] was -12.7% (inactive). For the same compound, the GLP1 secretion stimulation in test [5] is 0.8% (inactive). Further, the inhibition of viability in test [6] was -0.6% (inactive). Besides, the viability decrease (inhibition) in test [7] is 14.3% (inactive); in test [8] it was 3.3% (inactive).

As to `NC(=S)N=Nc1ccc(NN=C(N)N)cc1`, the nuclear beta-catenin stimulation in test [1] (at 10 µM) was 1.9% (inactive); in test [1] (stimulation, at 2 µM), 0.5%. The insulin secretion stimulation in test [2] is 6.7% (inactive). In test [3], the viability decrease is -24.6% (inactive). The tube area decrease in test [4] was 15.7% (inactive). Further, the GLP1 secretion stimulation in test [5] was -3.7% (inactive). For the same compound, the inhibition of viability in test [6] is 4.5% (inactive). Besides, the viability decrease (inhibition) in test [7] was 25% (inactive); in test [8] it was 72.1% (active).

Take `CCOC(=O)N1CCC(Nc2ccc(Cl)cc2N)CC1`: the nuclear beta-catenin stimulation is 5.3% (inactive) in test [1] (at 10 µM) and 4.4% in test [1] (stimulation, at 2 µM). Further, the insulin secretion stimulation in test [2] is 0.6% (inactive). The viability decrease in test [3] was 0.9% (inactive). In addition, the tube area decrease in test [4] is 41.4% (active). In test [5], the GLP1 secretion stimulation was -4.9% (inactive). In addition, in test [6], the inhibition of viability is 32.5% (inactive). The values for the viability decrease (inhibition) in test [7] and in test [8] were 27.8% (inactive) and -12.2% (inactive), respectively.

Regarding `CCOC(=O)COc1ccc2c(C)c(CCN(CC)CC)c(=O)oc2c1Cl`, the nuclear beta-catenin stimulation in test [1] (at 10 µM) is -2.3% (inactive); in test [1] (stimulation, at 2 µM) it was -0.4%. In addition, in test [2], the insulin secretion stimulation is 0% (inactive). In test [3], the viability decrease is -5% (inactive). Further, the tube area decrease in test [4] was 45.5% (active). In addition, the GLP1 secretion stimulation in test [5] is 2.5% (inactive). The inhibition of viability in test [6] was 15.1% (inactive). Further, the viability decrease (inhibition) in test [7] was 7.8% (inactive); in test [8], -17.9% (inactive).

Turning to `CCCc1c2oc(C(=O)O)cc(=O)c2cc2c(=O)cc(C(=O)O)n(CC)c12`, the nuclear beta-catenin stimulation in test [1] (at 10 µM) was -1.6% (inactive); in test [1] (stimulation, at 2 µM), -1%. Further, in test [2], the insulin secretion stimulation was 2.6% (inactive). In addition, the viability decrease in test [3] was 7.4% (inactive). Also, the tube area decrease in test [4] is -19.4% (inactive). In test [5], the GLP1 secretion stimulation is -2.3% (inactive). Besides, the inhibition of viability in test [6] is 18.2% (inactive). Further, the results for the viability decrease (inhibition) in test [7] and in test [8] were 34.6% (inactive) and 15.2% (inactive), respectively.

Take `Cc1onc(-c2ccccc2Cl)c1C(=O)Cl`: the nuclear beta-catenin stimulation in test [1] (at 10 µM) was -1.6% (inactive); in test [1] (stimulation, at 2 µM), -0.5%. Moreover, the insulin secretion stimulation in test [2] was 0.3% (inactive). Besides, the viability decrease in test [3] was -16.4% (inactive). Also, in test [4], the tube area decrease was 0.4% (inactive). Besides, the GLP1 secretion stimulation in test [5] is 0.1% (inactive). Further, in test [6], the inhibition of viability was 0.4% (inactive). Further, the figures for the viability decrease (inhibition) in test [7] and in test [8] were 26.4% (inactive) and 14.3% (inactive), respectively.

For `COC(=O)C(CN)c1c[nH]c2ccc(OC)cc12` (configuration not stated), the nuclear beta-catenin stimulation in test [1] (at 10 µM) was -2.2% (inactive); in test [1] (stimulation, at 2 µM), -1%. Moreover, the insulin secretion stimulation in test [2] is 2.3% (inactive). Also, the viability decrease in test [3] is -18.2% (inactive). The tube area decrease in test [4] is 5.7% (inactive). Further, the GLP1 secretion stimulation in test [5] is 7.7% (inactive). The inhibition of viability in test [6] was 8.5% (inactive). For the same compound, the viability decrease (inhibition) in test [7] was 19.4% (inactive); in test [8], 16.7% (inactive).

The record behind these values is PubChem BioAssay.
